Results from PubChem BioAssay (NCI).
Several values for one entry are separate records, joined by “and”; a condition that tells them apart may be missing. Identical values can stand only once. Compounds without any hit were thinned out: in the full panel of roughly 83,000, 20% have a hit.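 Plates (96-well) were seeded with cells, treated with compound at one concentration, and incubated for 48 hours before percent growth was determined.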 Values without a mark were called inactive. Activity calls are given as the source filed them. How the source made its calls: active means growth percent below 10; inactive means the rest.

Test system: MDA-MB-468 breast
Experiment: NCI-60 one-dose screen, 48 h (100 = growth as untreated, 0 = no growth, -100 = all killed)
Conditions: 10 µM unless noted

SMILES | growth
O=c1ccc2cc3ccccc3cc2[nH]1 | 99%
Cc1cc(N2CCOCC2)nc(NCc2cc(Nc3ccnc4cc(Cl)ccc34)ccc2F)n1 | -71.9% (active)
CN(C)CCCn1c2c(c3ccncc3c1=O)C(=O)c1ccccc1-2 | -16% (active)
CN(C)CCCn1c(=O)c2cc([N+](=O)[O-])ccc2c2cnc3[nH]ccc3c21 | 81.3%
CCN(CC)CCCC(C)Nc1ccnc2cc(Oc3ccccc3)ccc12 (stereo unspecified) | 31.5% and 70.2%
Nc1c(C(=O)c2ccccc2)sc2nc(-c3cccs3)cc(-c3cccs3)c12 | 30.8%
N#Cc1ccc(-c2ccc(-c3cccs3)o2)cc1F | 6.91% (active)
COc1ccc(-c2c3c(N)nc(-c4ccncc4)nc3nc3c2c(C)nn3-c2ccccc2)cc1 | 72.7%
Cc1cc2cc3cc(C)c(N)cc3[n+](C)c2cc1N | -28.8% (active)
CCOP(=O)(OCC)OC[C@]12CCC(C)(C)C[C@H]1C1=CC[C@@H]3[C@@]4(C)CC[C@H](OP(=O)(OCC)OCC)C(C)(C)[C@@H]4CC[C@@]3(C)[C@]1(C)CC2 | 40.9%
CN(c1ccc(F)cc1)S(=O)(=O)c1ccc(-c2cnc(C3CC3)o2)cc1 | -8.39% (active)
CCCn1nc(C(=O)N(C)Cc2ccccc2)c2c1CCC(N1CCc3ccccc31)C2 (stereo unspecified) | 92.8%
CCN(CC)CC(=O)Nc1c(C)ccc(N)c1C | 95.8%
NS(=O)(=O)c1ccc(CN=C2NC(=O)S/C2=C\c2ccc(Br)cc2)cc1 | 97.1%
CN1C(=O)N(C)C2C1NN=c1s/c(=C\c3ccc(Cl)cc3Cl)c(=O)n12 (stereo unspecified) | 27.4%
CC(C)c1[nH]ncc1-c1nc2ccc3[nH]ncc3c2c2c1CCCC2 | 69.3%
COc1cccc(C=Nc2cc(C(C)C)c(O)cc2C)c1O | 95%
CC(C)=CCc1cc(O)cc2c1OC(C=C(C)C)C1=C2C(=O)C2=C(NCCS2(=O)=O)C1=O (stereo unspecified) | -27% (active)
O=C(O)c1cc(C(F)(F)F)cc(C(F)(F)F)c1 | 109%
COc1cc(-c2ccc(-[n+]3nc(-c4ccc([N+](=O)[O-])cc4)nn3-c3ccc([N+](=O)[O-])cc3)c(OC)c2)ccc1-[n+]1nc(-c2ccc([N+](=O)[O-])cc2)nn1-c1ccc([N+](=O)[O-])cc1 | -62.2% (active)
O=c1[nH]c(=O)c2cc(Cl)cc(Cl)c2[nH]1 | 112%
COc1ccc2oc(=O)cc(C3c4ccc([nH]4)C(c4cc(=O)oc5ccc(OC)cc45)c4ccc([nH]4)C(c4cc(=O)oc5ccc(OC)cc45)c4ccc([nH]4)C(c4cc(=O)oc5ccc(OC)cc45)c4ccc3[nH]4)c2c1 (stereo unspecified) | -38.6% (active)
CC(C)c1cc(C(=O)O)c(O)c(C(C)C)c1.CC(C)c1cc(C(=O)O)c(O)c(C(C)C)c1.[Mn] | 120%
COc1ccc(CCOc2cc3c(cc2OC)CCN(C(=O)NCc2cocn2)C3c2ccc(C)cc2C)cc1 (stereo unspecified) | 3.86% (active)
CC/C(=C(\c1ccc(Cl)cc1)c1ccc(OCCN2CCCCC2)cc1)c1ccc(O)cc1 | 22.4%
O=C1C=CC(=Nc2cc(Br)c(O)c(Br)c2)C=C1 | 51.4%
